Assay results taken from PubChem BioAssay (EPA / NIEHS).
Calls of active or inactive are those of the source. How the source made its calls: active means hit-call score of the fitted dose curve at least 0.9, where 1 is the maximum; inactive means score below 0.9.

Columns and labels:
[1] = BSK_CASM3C_SRB: Viability Assessment in the BioMAP Diversity Plus: CASM3C Assay (AID 2283050); conditions: primary human coronary artery smooth muscle cells;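 further: total protein by SRB staining as cytotoxicity measure in parallel cultures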
[2] = read-out: Thrombomodulin, THBD (gene 7056); test: BSK_CASM3C_Thrombomodulin: BioMAP Diversity Plus: CASM3C Assay for Thrombomodulin Biomarker Activity (AID 2283051); conditions: primary human coronary artery smooth muscle cells; actives raise or lower the signal;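 further: thrombomodulin protein level measured by ELISA 24 h after dosing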
[3] = read-out: Tissue Factor, F3 (gene 2152); test: BSK_CASM3C_TissueFactor: BioMAP Diversity Plus: CASM3C Assay for Tissue Factor Biomarker Activity (AID 2283052); conditions: primary human coronary artery smooth muscle cells; actives raise or lower the signal;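 further: cell surface tissue factor protein level read by ELISA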
[4] = read-out: Interferon-gamma inducible Protein 10 (IP10), CXCL10 (gene 3627); test: BSK_hDFCGF_IP10: BioMAP Diversity Plus: hDFCGF Assay for Interferon-gamma inducible Protein 10 (IP10) Biomarker Activity (AID 2283053); conditions: primary human foreskin fibroblasts; actives raise or lower the signal
In short: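 Human foreskin fibroblast primary cells (hDFCGF system) were dosed with chemical and assayed at 24 h; IP-10 measured by ELISA. Activity fitted bidirectionally relative to DMSO negative control as baseline.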

[5] = read-out: Vascular cell adhesion molecule 1 (VCAM1), VCAM1 (gene 7412); test: BSK_CASM3C_VCAM1: BioMAP Diversity Plus: CASM3C Assay for Vascular cell adhesion molecule 1 (VCAM1) Biomarker Activity (AID 2283055); conditions: primary human coronary artery smooth muscle cells; actives raise or lower the signal;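 further: VCAM-1 protein level quantified by ELISA on the cells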
[6] = read-out: Collagen III, COL3A1 (gene 1281); test: BSK_hDFCGF_CollagenIII: BioMAP Diversity Plus: hDFCGF Assay for Collagen III Biomarker Activity (AID 2283056); conditions: primary human foreskin fibroblasts; actives raise or lower the signal
In short: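 Human foreskin primary fibroblasts were exposed to test chemicals for 24 h, after which collagen III was quantified by ELISA. Activity was fitted bidirectionally against DMSO as negative control and baseline.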

[7] = read-out: Epidermal growth factor receptor (EGFR), EGFR (gene 1956); test: BSK_hDFCGF_EGFR: BioMAP Diversity Plus: hDFCGF Assay for Epidermal growth factor receptor (EGFR) Biomarker Activity (AID 2283057); conditions: primary human foreskin fibroblasts; actives raise or lower the signal
In short: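 Primary human foreskin fibroblasts were exposed to compound for 24 h, after which cell-surface EGFR was quantified by ELISA. Activity was fitted bidirectionally against the DMSO negative control as baseline.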

[8] = read-out: Interleukin-8 (IL8), CXCL8 (gene 3576); test: BSK_hDFCGF_IL8: BioMAP Diversity Plus: hDFCGF Assay for Interleukin-8 (IL8) Biomarker Activity (AID 2283058); conditions: primary human foreskin fibroblasts; actives raise or lower the signal
In short: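 hDFCGF human dermal fibroblasts; 24 h chemical exposure; IL-8 by ELISA; bidirectional curve fit vs DMSO baseline; gain or loss of signal scored.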

[9] = BSK_hDFCGF_Proliferation: Cell Proliferation Assessment in the BioMAP Diversity Plus: hDFCGF Assay (AID 2283059); conditions: primary human foreskin fibroblasts;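 further: curves fitted for both rise and fall of signal versus DMSO baseline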
In short: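 Total protein read at 560 nm after 0.1% SRB staining of TCA-fixed human skin fibroblasts, […]. Activity is fitted in both directions relative to DMSO as baseline.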

[10] = read-out: Macrophage colony-stimulating factor (MCSF), CSF1 (gene 1435); test: BSK_hDFCGF_MCSF: BioMAP Diversity Plus: hDFCGF Assay for Macrophage colony-stimulating factor (MCSF) Biomarker Activity (AID 2283060); conditions: primary human foreskin fibroblasts; actives raise or lower the signal
In short: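 Human foreskin primary fibroblasts were treated with test chemical for 24 h, and M-CSF was then measured by ELISA. Data were fitted bidirectionally against DMSO as the negative control and activity baseline.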

[11] = read-out: TIMP metallopeptidase inhibitor 1 (TIMP1), TIMP1 (gene 7076); test: BSK_hDFCGF_TIMP1: BioMAP Diversity Plus: hDFCGF Assay for TIMP metallopeptidase inhibitor 1 (TIMP1) Biomarker Activity (AID 2283062); conditions: primary human foreskin fibroblasts; actives raise or lower the signal
In short: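 Primary human foreskin fibroblasts in the hDFCGF system were dosed with compound for 24 h, then TIMP-1 was measured by ELISA. Activity was fitted bidirectionally relative to DMSO control; parallel SRB staining assessed cytotoxicity.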

[12] = read-out: Monokine induced gamma interferon (MIG), CXCL9 (gene 4283); test: BSK_hDFCGF_MIG: BioMAP Diversity Plus: hDFCGF Assay for Monokine induced gamma interferon (MIG) Biomarker Activity (AID 2283063); conditions: primary human foreskin fibroblasts; actives raise or lower the signal
In short: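 ELISA read-out of MIG from primary human dermal fibroblasts 24 h post-dosing. Gain or loss of signal fitted bidirectionally, DMSO as baseline.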

[13] = read-out: Matrix Metallopeptidase 1 (MMP1), MMP1 (gene 4312); test: BSK_hDFCGF_MMP1: BioMAP Diversity Plus: hDFCGF Assay for Matrix Metallopeptidase 1 (MMP1) Biomarker Activity (AID 2283064); conditions: primary human foreskin fibroblasts; actives raise or lower the signal
In short: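 Primary human foreskin fibroblasts in the hDFCGF system were dosed with test chemical, and MMP1 was measured by ELISA 24 h later. Values come from bidirectional curve fitting against the DMSO baseline.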

[14] = read-out: Plasminogen activator inhibitor-1 (PAI1), SERPINE1 (gene 5054); test: BSK_hDFCGF_PAI1: BioMAP Diversity Plus: hDFCGF Assay for Plasminogen activator inhibitor-1 (PAI1) Biomarker Activity (AID 2283066); conditions: primary human foreskin fibroblasts; actives raise or lower the signal
In short: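 Human foreskin fibroblasts in the hDFCGF system were dosed with compound for 24 h; PAI-1 was quantified by ELISA. Bidirectional curve fitting used DMSO as negative control and baseline.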

[15] = read-out: Intercellular Adhesion Molecule 1 (ICAM1), ICAM1 (gene 3383); test: BSK_KF3CT_ICAM1: BioMAP Diversity Plus: KF3CT Assay for Intercellular Adhesion Molecule 1 (ICAM1) Biomarker Activity (AID 2283067); conditions: primary human keratinocytes with fibroblasts; actives raise or lower the signal
In short: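 Human keratinocyte plus foreskin fibroblast primary co-culture was exposed to chemical for 24 h. ICAM-1 was then quantified by ELISA, and the data were fit bidirectionally against DMSO as the negative control and baseline.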

[16] = read-out: Interferon-gamma inducible Protein 10 (IP10), CXCL10 (gene 3627); test: BSK_KF3CT_IP10: BioMAP Diversity Plus: KF3CT Assay for Interferon-gamma inducible Protein 10 (IP10) Biomarker Activity (AID 2283068); conditions: primary human keratinocytes with fibroblasts; actives raise or lower the signal
In short: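 Human keratinocyte plus foreskin fibroblast primary co-culture exposed to test chemical for 24 h; IP-10 measured by ELISA. Concentration-response fitted bidirectionally against DMSO control as baseline.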

[17] = BSK_KF3CT_SRB: Viability Assessment in the BioMAP Diversity Plus: KF3CT Assay (AID 2283069); conditions: primary human keratinocytes with fibroblasts;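 further: total protein by sulforhodamine B staining as a cytotoxicity measure; read 24 h after compound addition; fitted for both signal gain and loss against DMSO baseline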
In short: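 Human primary keratinocyte plus foreskin fibroblast co-culture exposed to chemicals for 24 h. Total protein measured by 0.1% sulforhodamine B staining after 10% TCA fixation, read at 560 nm; bidirectional fitting versus DMSO baseline.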

[18] = read-out: TIMP metallopeptidase inhibitor 2 (TIMP2), TIMP2 (gene 7077); test: BSK_KF3CT_TIMP2: BioMAP Diversity Plus: KF3CT Assay for TIMP metallopeptidase inhibitor 2 (TIMP2) Biomarker Activity (AID 2283071); conditions: primary human keratinocytes with fibroblasts; actives raise or lower the signal
In short: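 Human primary keratinocyte/foreskin fibroblast co-culture dosed with chemical and sampled at 24 h. TIMP-2 levels quantified by ELISA; bidirectional fitting against DMSO negative control as baseline.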

[19] = read-out: Matrix Metallopeptidase 9 (MMP9), MMP9 (gene 4318); test: BSK_KF3CT_MMP9: BioMAP Diversity Plus: KF3CT Assay for Matrix Metallopeptidase 9 (MMP9) Biomarker Activity (AID 2283074); conditions: primary human keratinocytes with fibroblasts; actives raise or lower the signal;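 on AC50: MMP9 protein level quantified by ELISA in the co-culture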
In short: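 Keratinocyte plus foreskin fibroblast human primary skin co-culture was dosed with chemical and MMP-9 was quantified by ELISA 24 h later. Bidirectional curve fitting used DMSO as negative control and activity baseline.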

CD40, CD40 (gene 958) = test: BSK_LPS_CD40: BioMAP Diversity Plus: LPS Assay for CD40 Biomarker Activity (AID 2283076); conditions: primary human HUVEC with PBMC; actives raise or lower the signal
In short: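 Primary human umbilical vein endothelial cells co-cultured with peripheral blood mononuclear cells, LPS-stimulated, were dosed with chemical and read 24 h later. CD40 levels were measured by ELISA and fitted bidirectionally against DMSO as negative control and baseline.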

Measured: AC50

CC(C)(C)C(=O)CCl
active: [5] 11.7 µM | [14] 0.405 µM | CD40, CD40 (gene 958) 28.7 µM
inactive: all other assays above

O=[N+]([O-])C=Cc1ccccc1
inactive: [7]
active: [1] 20 µM | [2] 20 µM | [3] 20 µM | [4] 2.63 µM | [5] 8.66 µM | [6] 33.1 µM | [8] 4.35 µM | [9] 596 nM | [10] 2.91 µM | [11] 13 µM | [12] 2.4 µM | [13] 3.96 µM | [14] 4.03 µM | [15] 6.1 µM | [16] 6.18 µM | [17] 2.46 µM | [18] 8.02 µM | [19] 3.08 µM | CD40, CD40 (gene 958) 5.97 µM

O=c1c2ccccc2c(=O)c2c1cc(Cl)c1[nH]c3c([nH]c12)c(Cl)cc1c(=O)c2ccccc2c(=O)c13
active: [2] 6 µM | [4] 29 µM | [10] 20 µM
inactive: all other assays above

N#CCCCCC#N
inactive: all assays above

O=C1C(Cl)=C(Cl)C(=O)C(Cl)=C1Cl
inactive: [2] | [7] | [17]
active: [1] 20 µM | [3] 6.19 µM | [4] 20 µM | [5] 15.3 µM | [6] 20 µM | [8] 28.8 µM | [9] 1630 nM | [10] 20 µM | [11] 12.5 µM | [12] 31.4 µM | [13] 26.8 µM | [14] 27.1 µM | [15] 20 µM | [16] 23.7 µM | [18] 12.1 µM | [19] 13.5 µM | CD40, CD40 (gene 958) 15.1 µM
